From ChEMBL document CHEMBL2218924, “A broad activity screen in support of a chemogenomic map for kinase signalling research and drug discovery” (Biochem J, 2013)

What was measured:
[1] = target: T1, Ephrin type-A receptor 3 (Homo sapiens) (UniProt P29320); details: at 10 µM
T1 sequence (whole entry): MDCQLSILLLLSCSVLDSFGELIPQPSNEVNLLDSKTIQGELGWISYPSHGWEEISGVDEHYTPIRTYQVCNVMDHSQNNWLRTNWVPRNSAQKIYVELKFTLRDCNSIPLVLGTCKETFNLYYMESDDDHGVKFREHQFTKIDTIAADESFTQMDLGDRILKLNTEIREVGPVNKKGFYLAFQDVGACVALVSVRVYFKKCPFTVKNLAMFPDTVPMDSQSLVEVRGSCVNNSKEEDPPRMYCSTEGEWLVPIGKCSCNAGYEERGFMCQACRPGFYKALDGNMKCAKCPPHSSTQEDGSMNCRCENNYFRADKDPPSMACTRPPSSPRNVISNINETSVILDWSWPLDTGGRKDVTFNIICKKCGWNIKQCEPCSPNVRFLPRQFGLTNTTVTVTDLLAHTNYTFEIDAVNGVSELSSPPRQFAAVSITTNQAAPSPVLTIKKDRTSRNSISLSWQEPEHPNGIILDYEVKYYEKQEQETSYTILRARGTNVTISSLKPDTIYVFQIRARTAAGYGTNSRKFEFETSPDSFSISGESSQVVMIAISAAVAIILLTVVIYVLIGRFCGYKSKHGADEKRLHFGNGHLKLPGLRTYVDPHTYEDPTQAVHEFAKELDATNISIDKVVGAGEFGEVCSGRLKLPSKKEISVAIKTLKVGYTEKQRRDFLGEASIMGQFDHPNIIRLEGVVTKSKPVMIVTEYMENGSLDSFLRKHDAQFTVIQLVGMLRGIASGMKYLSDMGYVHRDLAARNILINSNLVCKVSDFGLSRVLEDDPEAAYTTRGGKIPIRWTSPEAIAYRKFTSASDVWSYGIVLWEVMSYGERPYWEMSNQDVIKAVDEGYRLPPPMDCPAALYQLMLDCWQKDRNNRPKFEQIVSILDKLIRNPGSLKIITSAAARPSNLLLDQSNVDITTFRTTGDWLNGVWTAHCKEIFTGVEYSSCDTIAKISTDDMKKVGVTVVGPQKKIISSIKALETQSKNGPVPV

[2] = target: Ephrin type-A receptor 4 (Homo sapiens) (UniProt P54764); details: at 1 µM
Ephrin type-A receptor 4 (Homo sapiens), sequence (P54764 whole entry): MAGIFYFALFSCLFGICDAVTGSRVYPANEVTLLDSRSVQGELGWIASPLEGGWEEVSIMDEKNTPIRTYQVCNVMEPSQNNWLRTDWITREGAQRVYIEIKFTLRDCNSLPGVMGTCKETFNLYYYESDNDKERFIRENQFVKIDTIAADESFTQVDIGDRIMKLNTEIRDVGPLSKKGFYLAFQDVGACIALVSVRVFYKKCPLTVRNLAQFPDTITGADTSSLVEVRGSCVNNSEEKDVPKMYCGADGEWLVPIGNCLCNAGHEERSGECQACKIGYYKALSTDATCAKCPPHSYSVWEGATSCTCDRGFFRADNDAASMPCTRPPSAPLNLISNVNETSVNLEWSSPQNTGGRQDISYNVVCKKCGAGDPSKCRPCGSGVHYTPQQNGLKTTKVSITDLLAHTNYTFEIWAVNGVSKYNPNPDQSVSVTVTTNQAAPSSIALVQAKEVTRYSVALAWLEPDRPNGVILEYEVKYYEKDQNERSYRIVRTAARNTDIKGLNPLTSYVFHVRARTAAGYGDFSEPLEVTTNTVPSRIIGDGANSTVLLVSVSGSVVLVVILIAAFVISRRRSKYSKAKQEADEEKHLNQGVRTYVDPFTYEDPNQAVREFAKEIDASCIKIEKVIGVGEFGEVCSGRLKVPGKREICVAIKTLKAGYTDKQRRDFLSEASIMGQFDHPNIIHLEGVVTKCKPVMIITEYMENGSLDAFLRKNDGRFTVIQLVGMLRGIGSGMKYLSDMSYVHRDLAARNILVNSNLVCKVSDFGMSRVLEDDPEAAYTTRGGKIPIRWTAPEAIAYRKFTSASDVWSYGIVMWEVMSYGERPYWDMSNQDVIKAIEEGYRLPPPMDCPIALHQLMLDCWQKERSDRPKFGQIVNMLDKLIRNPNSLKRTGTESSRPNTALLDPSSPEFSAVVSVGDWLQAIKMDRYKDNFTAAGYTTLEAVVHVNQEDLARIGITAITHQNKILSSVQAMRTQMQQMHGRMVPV

[3] = target: Ephrin type-A receptor 4 (Homo sapiens) (UniProt P54764); details: at 10 µM
[4] = target: Ephrin type-A receptor 5 (Homo sapiens) (UniProt P54756); details: at 1 µM
Ephrin type-A receptor 5 (Homo sapiens), sequence (P54756 whole entry): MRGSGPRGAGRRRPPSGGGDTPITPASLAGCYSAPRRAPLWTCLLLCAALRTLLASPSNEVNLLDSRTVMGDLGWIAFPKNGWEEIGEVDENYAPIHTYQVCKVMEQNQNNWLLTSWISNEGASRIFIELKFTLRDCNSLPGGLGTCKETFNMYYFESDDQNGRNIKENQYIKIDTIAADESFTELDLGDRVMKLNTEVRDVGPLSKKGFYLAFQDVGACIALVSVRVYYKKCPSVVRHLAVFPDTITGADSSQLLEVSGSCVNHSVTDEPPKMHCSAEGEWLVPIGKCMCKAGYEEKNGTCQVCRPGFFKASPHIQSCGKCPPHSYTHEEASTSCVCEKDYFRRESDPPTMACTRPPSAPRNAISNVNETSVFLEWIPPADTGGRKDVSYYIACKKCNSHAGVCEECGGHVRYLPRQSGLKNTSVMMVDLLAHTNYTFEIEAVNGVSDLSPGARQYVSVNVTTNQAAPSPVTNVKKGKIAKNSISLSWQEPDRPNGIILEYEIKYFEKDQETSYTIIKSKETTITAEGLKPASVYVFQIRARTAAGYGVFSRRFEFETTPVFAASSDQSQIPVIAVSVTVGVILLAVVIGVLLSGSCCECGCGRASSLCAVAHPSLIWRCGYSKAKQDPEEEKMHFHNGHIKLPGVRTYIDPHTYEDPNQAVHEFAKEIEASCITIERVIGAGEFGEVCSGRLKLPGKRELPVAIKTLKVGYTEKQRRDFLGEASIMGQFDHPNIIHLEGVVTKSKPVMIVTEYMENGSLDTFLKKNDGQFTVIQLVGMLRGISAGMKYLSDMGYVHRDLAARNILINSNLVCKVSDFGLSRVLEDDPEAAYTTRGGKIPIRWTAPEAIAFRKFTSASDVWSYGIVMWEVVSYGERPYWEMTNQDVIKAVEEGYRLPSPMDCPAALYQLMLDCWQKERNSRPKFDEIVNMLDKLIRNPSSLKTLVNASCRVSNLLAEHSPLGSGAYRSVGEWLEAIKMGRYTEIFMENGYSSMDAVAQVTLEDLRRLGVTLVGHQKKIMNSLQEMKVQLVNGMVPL

[5] = target: Ephrin type-A receptor 5 (Homo sapiens) (UniProt P54756); details: at 10 µM
[6] = target: Ephrin type-A receptor 7 (Homo sapiens) (UniProt Q15375); details: at 1 µM
Ephrin type-A receptor 7 (Homo sapiens), sequence (Q15375 28-998 limits assumed): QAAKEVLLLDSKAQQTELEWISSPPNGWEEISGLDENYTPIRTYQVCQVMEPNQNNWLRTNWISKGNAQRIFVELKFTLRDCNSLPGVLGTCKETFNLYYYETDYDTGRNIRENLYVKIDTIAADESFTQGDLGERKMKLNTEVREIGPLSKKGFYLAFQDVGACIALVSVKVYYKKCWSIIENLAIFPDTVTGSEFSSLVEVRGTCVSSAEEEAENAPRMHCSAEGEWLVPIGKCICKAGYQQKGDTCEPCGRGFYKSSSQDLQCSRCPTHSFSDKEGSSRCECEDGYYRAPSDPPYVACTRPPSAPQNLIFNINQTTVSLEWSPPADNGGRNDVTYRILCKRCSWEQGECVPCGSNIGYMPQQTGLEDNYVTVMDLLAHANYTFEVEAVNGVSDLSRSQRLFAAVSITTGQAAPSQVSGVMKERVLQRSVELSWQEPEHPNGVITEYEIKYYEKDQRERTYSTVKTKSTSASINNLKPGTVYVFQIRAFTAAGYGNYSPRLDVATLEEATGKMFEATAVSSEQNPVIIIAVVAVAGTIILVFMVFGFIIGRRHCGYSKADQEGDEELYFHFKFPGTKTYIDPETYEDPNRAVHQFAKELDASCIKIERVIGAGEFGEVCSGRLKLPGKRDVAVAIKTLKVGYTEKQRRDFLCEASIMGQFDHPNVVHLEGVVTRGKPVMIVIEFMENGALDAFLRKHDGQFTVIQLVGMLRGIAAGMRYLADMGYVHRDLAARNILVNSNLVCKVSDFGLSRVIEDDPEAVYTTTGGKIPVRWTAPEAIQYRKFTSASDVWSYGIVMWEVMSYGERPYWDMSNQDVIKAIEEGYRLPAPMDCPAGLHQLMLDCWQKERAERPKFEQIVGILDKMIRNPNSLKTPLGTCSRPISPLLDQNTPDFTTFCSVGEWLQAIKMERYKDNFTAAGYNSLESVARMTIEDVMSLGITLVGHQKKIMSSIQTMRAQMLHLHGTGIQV

[7] = target: Ephrin type-A receptor 7 (Homo sapiens) (UniProt Q15375); details: at 10 µM
[8] = target: T2, Ephrin type-A receptor 8 (Homo sapiens) (UniProt P29322); details: at 1 µM
T2 sequence (whole entry): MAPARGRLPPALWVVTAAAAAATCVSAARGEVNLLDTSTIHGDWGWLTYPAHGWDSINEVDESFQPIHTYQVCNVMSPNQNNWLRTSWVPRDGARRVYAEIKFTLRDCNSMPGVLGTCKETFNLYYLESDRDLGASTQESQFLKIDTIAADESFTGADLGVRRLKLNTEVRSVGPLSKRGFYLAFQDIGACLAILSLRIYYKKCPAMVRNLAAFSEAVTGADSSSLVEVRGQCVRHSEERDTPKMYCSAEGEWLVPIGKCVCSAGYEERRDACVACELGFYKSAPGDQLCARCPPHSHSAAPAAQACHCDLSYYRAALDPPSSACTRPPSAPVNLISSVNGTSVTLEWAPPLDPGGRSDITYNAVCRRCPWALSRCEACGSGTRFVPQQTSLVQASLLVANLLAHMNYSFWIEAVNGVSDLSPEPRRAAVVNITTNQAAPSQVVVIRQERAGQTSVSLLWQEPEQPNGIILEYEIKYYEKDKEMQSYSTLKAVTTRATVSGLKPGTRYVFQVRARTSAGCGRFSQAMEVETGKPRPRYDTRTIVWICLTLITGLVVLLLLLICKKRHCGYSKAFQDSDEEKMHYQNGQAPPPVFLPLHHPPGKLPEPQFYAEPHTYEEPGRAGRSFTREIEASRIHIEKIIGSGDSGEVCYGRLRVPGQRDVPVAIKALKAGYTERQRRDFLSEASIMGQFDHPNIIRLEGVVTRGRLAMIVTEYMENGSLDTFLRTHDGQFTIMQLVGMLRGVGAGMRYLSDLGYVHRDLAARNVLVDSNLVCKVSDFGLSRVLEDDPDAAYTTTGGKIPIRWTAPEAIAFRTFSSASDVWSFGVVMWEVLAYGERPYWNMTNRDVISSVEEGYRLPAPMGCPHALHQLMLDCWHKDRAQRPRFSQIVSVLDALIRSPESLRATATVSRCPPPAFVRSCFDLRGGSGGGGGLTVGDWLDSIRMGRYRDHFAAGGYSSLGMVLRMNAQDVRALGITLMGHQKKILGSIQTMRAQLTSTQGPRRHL

[9] = target: T2, Ephrin type-A receptor 8 (Homo sapiens); details: at 10 µM
[10] = target: T3, Ephrin type-B receptor 1 (Homo sapiens) (UniProt P54762); details: at 1 µM
T3 sequence (whole entry): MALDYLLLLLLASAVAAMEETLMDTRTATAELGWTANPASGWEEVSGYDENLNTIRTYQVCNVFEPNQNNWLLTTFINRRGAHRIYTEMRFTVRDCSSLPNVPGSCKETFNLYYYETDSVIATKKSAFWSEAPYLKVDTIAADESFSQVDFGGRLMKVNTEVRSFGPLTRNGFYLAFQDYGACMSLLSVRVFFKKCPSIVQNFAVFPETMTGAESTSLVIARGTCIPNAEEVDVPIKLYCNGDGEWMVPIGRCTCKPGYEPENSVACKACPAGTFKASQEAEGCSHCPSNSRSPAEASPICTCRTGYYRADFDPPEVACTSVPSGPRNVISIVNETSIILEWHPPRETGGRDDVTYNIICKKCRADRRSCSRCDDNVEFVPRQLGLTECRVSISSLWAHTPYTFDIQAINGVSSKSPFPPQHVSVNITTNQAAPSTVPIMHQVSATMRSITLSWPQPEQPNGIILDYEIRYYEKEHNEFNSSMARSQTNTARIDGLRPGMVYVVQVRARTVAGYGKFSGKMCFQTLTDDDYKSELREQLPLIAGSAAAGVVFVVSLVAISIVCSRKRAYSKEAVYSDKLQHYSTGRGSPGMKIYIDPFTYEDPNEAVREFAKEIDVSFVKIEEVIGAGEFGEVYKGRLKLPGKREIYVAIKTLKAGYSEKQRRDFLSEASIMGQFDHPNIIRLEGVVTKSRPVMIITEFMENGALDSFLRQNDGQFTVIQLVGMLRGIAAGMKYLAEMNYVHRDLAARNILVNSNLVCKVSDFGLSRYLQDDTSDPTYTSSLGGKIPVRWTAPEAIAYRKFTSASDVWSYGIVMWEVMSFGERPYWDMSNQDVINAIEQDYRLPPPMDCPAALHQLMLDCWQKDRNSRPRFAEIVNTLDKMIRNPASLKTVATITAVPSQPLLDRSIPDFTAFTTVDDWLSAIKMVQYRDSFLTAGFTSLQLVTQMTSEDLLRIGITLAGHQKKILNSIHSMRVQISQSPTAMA

`Nc1ncnc2c1c(-c1ccc(Oc3ccccc3)cc1)cn2C1CCCC1` was tested. Which residual activity [1] did it give?
Its residual activity is 48%.

And the residual activity [2]?
Its residual activity is 112%.

And the residual activity [3]?
The residual activity was 79%.

What about the residual activity [4] of the same compound?
The residual activity was 83%.

And the residual activity [5]?
The residual activity was 38%.

What about the residual activity [6] of the same compound?
The residual activity was 94%.

And the residual activity [7]?
Its residual activity is 66%.

And the residual activity [8]?
Its residual activity is 84%.

And the residual activity [9]?
Its residual activity is 27%.

What about the residual activity [10] of the same compound?
Its residual activity is 90%.
